Measured values published in PubChem BioAssay (EPA / NIEHS).
Calls of active or inactive are those of the source. The calls were made as follows: active = hit-call score of the fitted dose curve at least 0.9, where 1 is the maximum; inconclusive = response in the unintended direction; inactive = score below 0.9.

Target: Androgen Receptor/SRC-1 Co-activator, AR (gene 367) (UniProt P10275)
Assay: OT_AR_ARSRC1_0960: Odyssey Thera (OT) 16-hour HEK293T Protein-Complementation Assay for Androgen Receptor/SRC-1 Co-activator (AID 2283353);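 also: actives raise the signal above DMSO so potency reflects increased AR and SRC-1 complex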
Description: OT_AR_ARSRC1_0960 is a cell-based, single-readout assay that uses HEK293T, a human kidney cell line, with measurements taken at 16 hours after chemical dosing in a 384-well plate.OT_AR_ARSRC1_0960 is one of one assay component(s) measured or calculated from the OT_AR_ARSRC1_0960 assay. It is designed to make measurements of protein fragment complementation, a form of binding reporter, as detected with fluorescence intensity signals by Protein-fragment Complementation technology.Data from the assay component OT_AR_ARSRC1_0960 was analyzed into 1 assay endpoint. This assay endpoint, OT_AR_ARSRC1_0960, was analyzed in the positive analysis fitting direction relative to DMSO as the negative control and baseline of activity. Using a type of binding reporter, measures of receptor for gain-of-signal activity can be used to understand the binding at the pathway-level as they relate to the gene AR. Furthermore, this assay endpoint can be referred to as a primary readout, because the performed assay has only produced 1 assay endpoint. To generalize the intended target to other relatable targets, this assay endpoint is annotated to the nuclear receptor intended target family, where the subfamily is steroidal.
Protein-fragment complementation assay, or PCA, is a method for the identification and quantification of protein-protein interactions. In the PCA, the proteins of interest ("bait" and "prey") are each covalently linked to fragments of a third protein (e.g. DHFR, which acts as a "reporter"). Interaction between the bait and the prey proteins brings the fragments of the reporter protein in close proximity to allow them to form a functional reporter protein whose activity can be measured. The OT AR / SRC-1 assay assessed androgen receptor chemical interactions using a rapidly maturing, intensely fluorescent mutant of YFP known as Venus, rationally dissected into two separate fragments. […] Fusion constructs were transfected into HEK293T cells with a (Gly4Ser)2 linker between the AR/SRC-1 and YFP fragment genes to facilitate complementation when interacting proteins bring fragments into close proximity. The construct is stably expressed in HEK293T cells. […] Images were acquired on an Evotec Opera at 2 wavelengths (488 and 635nm), and the ratio of fluorescence in the nucleus relative to fluorescence in the cytoplasm (N/C Ratio) in the 488nm channel was calculated for a minimum of 400 cells per image. Both agonists and antagonists of the AR receptor induce nuclear translocation to varying degrees. […] The OT AR/SRC-1 assay was also run for 16 hours (see description for OT_AR_ARSRC1_0960).

Androgen Receptor/SRC-1 Co-activator, AR (gene 367), sequence (P10275 whole entry, looked up): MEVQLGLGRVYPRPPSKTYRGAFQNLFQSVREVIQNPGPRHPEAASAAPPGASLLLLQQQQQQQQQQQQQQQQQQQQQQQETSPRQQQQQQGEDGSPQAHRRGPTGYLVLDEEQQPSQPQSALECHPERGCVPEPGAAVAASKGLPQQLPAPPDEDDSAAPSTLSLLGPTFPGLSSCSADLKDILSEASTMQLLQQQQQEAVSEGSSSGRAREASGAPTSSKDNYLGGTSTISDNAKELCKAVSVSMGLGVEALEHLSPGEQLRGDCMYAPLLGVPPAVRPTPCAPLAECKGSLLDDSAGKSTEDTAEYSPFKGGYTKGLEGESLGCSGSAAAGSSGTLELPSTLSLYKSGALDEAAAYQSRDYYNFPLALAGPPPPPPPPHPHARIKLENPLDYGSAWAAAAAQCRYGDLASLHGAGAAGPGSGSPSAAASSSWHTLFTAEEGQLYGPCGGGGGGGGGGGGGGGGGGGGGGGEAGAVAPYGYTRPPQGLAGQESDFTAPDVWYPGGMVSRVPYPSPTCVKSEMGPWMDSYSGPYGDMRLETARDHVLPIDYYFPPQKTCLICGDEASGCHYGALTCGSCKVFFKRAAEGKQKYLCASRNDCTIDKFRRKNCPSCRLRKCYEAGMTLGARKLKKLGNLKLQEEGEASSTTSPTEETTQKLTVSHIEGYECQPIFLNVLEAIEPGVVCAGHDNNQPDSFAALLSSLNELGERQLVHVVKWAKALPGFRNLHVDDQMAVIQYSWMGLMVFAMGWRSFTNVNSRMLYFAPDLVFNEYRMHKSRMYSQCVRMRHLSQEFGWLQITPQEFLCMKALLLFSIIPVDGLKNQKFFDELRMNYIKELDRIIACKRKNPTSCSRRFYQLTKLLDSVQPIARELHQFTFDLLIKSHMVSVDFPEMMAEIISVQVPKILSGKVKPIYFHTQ

With `C#CC(O)C(CC)CCCC` (stereo not drawn) as the compound, how does the AC50 read?
Its AC50 is 72.6 µM (active).

How did the AC50 turn out when `Cc1c(C)c2c(c(C)c1O)CCC(C)(COc1ccc(CC3SC(=O)NC3=O)cc1)O2` (stereo not drawn) was run?
Its AC50 is 27.4 µM (active).

With `CCC(C)N(C)C(=O)c1cc2ccccc2c(-c2ccccc2Cl)n1` (stereo not drawn) as the compound, how does the AC50 read?
The AC50 was 26 µM (active).

For `CSc1ccc(Oc2ccc(S(N)(=O)=O)cc2CN(C)C)cc1C`, which AC50 is on record?
The AC50 was 80.7 µM (active).

`O=C1CCCCC1` was tested. Which outcome did it give?
The outcome was “inactive”.

Which AC50 does the source give for `CC(C)OC(=O)C(C)(C)Oc1ccc(C(=O)c2ccc(Cl)cc2)cc1` here?
Its AC50 is 34.4 µM (active).

Which outcome does the source give for `CCOCCOCCO` here?
The outcome was “inactive”.

Which AC50 does the source give for `Cc1ccc(-c2cc(C(F)(F)F)nn2-c2ccc(S(N)(=O)=O)cc2)cc1` here?
The AC50 was 33.7 µM (active).

For `C=CCCCCCCCCCCCC`, which outcome is on record?
Its outcome is “inactive”.

Which outcome does the source give for `Cc1cc(SC2=C(O)C[C@@](CCc3ccc(N)cc3)(C(C)C)OC2=O)c(C(C)(C)C)cc1CO` here?
The outcome was “inactive”.

Which outcome does the source give for `O=C(NS(=O)(=O)/C=C/c1cccs1)c1ccc(F)cc1Br` here?
Its outcome is “inactive”.

`CCCCCCCCCC[N+](C)(C)[O-]` was tested. Which outcome did it give?
Its outcome is “inactive”.

For `Nc1nc(=S)c2[nH]cnc2[nH]1`, which outcome is on record?
The outcome was “inactive”.

For `NCCOCCOCCN`, which outcome is on record?
The outcome was “inactive”.

With `O=C(Oc1ccccc1)c1cccc(C(=O)Oc2ccccc2)c1` as the compound, how does the outcome read?
The outcome was “inactive”.

With `O=C1OC(c2ccc(O)cc2)(c2ccc(O)cc2)c2ccccc21` as the compound, how does the AC50 read?
Its AC50 is 35.3 µM (active).

`CC1=C(C)S(=O)(=O)CCS1(=O)=O` was tested. Which outcome did it give?
The outcome was “inactive”.

How did the AC50 turn out when `O=Cc1ccccc1C=O` was run?
The AC50 was 75.3 µM (active).
